Assay outcomes (PubChem BioAssay)
Shown is part of a subset that was picked to be rich in hits.
CHX counter = counter-screen hit for Shiga toxin inhibitors, cycloheximide; AID 2314; 12% of 300,000 active; cell reporter, cycloheximide protein synthesis inhibition counterscreen; max response, %; in the data active = max response mostly above about 13%, no sharp cut-off; inactive = mostly below about 14%; note: read at 38.3 µM for the half of the compounds with a filed dose; 0% is about no effect
Sm TGR inh = blocks Schistosoma mansoni thioredoxin glutathione reductase | Q962Y6 | purified TGR, DTNB reduction, TNB absorbance 405 nm | Potency, µM (series often up to 114 µM), without a hit: top-dose activity change, negative = inhibition, usual class: inhibitors | 3% of 360,000 active; note: potency is the fitted concentration of half-maximal effect; % is set by controls: 0 for no effect and ±100 for the full control effect; nearly all actives have a fitted effect of over 60% in size
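TGR 20 nM + NADPH 100 uM (dispensed conc.), cpd preinc 15 min RT; start with NADPH (500 uM addition) then DTNB (15 mM addition). Kinetic TNB absorbance, 405 nm filter. Four-parameter Hill fit across titration.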
Giardia FBPA inh-1 = inhibitors of Giardia lamblia fructose-1,6-bisphosphate aldolase; 0.71% of 290,000 active; AID 2451; A8B2U2; purified Giardia FBPA; Potency, µM (series often up to 59.6 µM), for inactives: at the highest dose activity, negative = inhibition, actives largely listed as inhibitors; note: potency is the fitted concentration of half-maximal effect; % is set by controls: 0 for no effect and ±100 for the full control effect; nearly all actives have a fitted effect of over 55% in size
Target sequence (A8B2U2 whole entry, looked up): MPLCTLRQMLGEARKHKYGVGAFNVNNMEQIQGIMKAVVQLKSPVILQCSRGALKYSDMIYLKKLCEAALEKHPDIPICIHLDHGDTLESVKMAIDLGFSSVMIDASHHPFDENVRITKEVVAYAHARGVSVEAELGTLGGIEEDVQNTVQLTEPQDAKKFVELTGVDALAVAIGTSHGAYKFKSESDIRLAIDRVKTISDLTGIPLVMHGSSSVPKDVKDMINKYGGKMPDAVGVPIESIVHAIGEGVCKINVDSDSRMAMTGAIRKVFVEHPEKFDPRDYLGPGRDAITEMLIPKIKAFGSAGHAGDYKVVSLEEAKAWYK
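Giardia FBPA (40 nM reagent) was preincubated 10 min at RT with compound (up to 57.5 uM final), then substrate plus GAPDH/TPI/NAD/arsenate coupling system with diaphorase/resazurin was added; resorufin fluorescence (525/598 nm) was read after 20 min.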
Shiga inhibitor = Shiga toxin inhibition; Vero cells, Shiga toxin protein synthesis inhibition reporter; inhibition, % at 38.7 µM; 9.2% of 290,000 active; AID 2315; in the data active = inhibition mostly above about 28%, no sharp cut-off; inactive = mostly below about 43%; note: 0% is about no effect
LmPK inhibitor = LmPK (Leishmania mexicana) enzyme inhibition. Q27686. purified LmPK, Kinase-Glo ATP luminescence, 1 h. Potency, µM (highest dose often 57.5 µM), inactives show at the top dose activity change, negative = inhibition, most hits filed as inhibitors. 0.37% of 290,000 active; note: potency is the fitted concentration of half-maximal effect; % is set by controls: 0 for no effect and ±100 for the full control effect
Target sequence (Q27686 whole entry, looked up): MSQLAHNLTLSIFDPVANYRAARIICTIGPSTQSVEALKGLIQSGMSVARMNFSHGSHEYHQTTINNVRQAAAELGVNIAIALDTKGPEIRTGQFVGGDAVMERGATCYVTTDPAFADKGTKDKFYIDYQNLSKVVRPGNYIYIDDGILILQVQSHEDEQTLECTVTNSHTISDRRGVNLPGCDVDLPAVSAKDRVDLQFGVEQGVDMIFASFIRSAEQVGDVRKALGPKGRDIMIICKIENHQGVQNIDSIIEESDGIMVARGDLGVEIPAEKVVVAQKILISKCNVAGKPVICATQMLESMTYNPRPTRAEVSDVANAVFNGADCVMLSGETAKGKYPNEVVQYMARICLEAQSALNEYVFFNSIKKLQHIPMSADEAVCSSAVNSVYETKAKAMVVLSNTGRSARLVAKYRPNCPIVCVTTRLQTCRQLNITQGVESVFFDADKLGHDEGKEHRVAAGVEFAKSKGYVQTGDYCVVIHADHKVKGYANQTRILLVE
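Purified LmPK (0.1 nM) with 0.5 mM PEP and 0.1 mM ADP in imidazole buffer pH 7.2 with MgCl2/KCl, 1 h at room temperature. ATP formed was read by luciferase luminescence and normalized to no-enzyme and uninhibited controls.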
TbPYK inhibitor = blocks Trypanosoma brucei pyruvate kinase | TbPYK enzyme, Kinase-Glo Plus ATP luminescence, 45 min | 0.12% of 410,000 active | Potency, µM (series often up to 76.8 µM), without a hit: at the top dose activity, negative = inhibition, hits mostly inhibitors | Q57TT1; note: potency is the fitted concentration of half-maximal effect; % is set by controls: 0 for no effect and ±100 for the full control effect; nearly all actives have a fitted effect of over 50% in size
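Enzyme and substrate buffer are dispensed first and compound is pin-transferred. ADP at 130 uM final then starts the reaction, which runs 45 min at room temperature. Detection reagent is added for 10 min before luminescence is imaged.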
Giardia growth = inhibitors of Giardia lamblia growth; shares compounds with Giardia FBPA inh-1; Giardia lamblia trophozoite growth inhibition; Potency, µM (top dose mostly 57.5 µM), without a hit: top-dose activity change, negative = inhibition, most hits filed as inhibitors; 5% of 1,500 active; AID 2785;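 note: potency is the fitted concentration of half-maximal effect; trophozoites exposed to compound for 48 h at 37 °C; % is set by controls: 0 for no effect and ±100 for the full control effect; nearly all actives have a fitted effect of over 70% in size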
Mammalian tox = counter-screen for Giardia aldolase inhibitors: mammalian cell toxicity | Potency, µM (series often up to 57.5 µM), inactives show top-dose viability change, negative = toxicity, actives largely listed as inhibitors | shares compounds with Giardia FBPA inh-1 | mammalian cell viability counter-screen, qHTS | AID 2786 | 4% of 1,500 active;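 note: Chinese hamster ovary cells used as mammalian cytotoxicity surrogate; viability measured as cellular ATP by luminescence; potency is the fitted concentration of half-maximal effect; compound exposure lasted 48 h before reading; % is set by controls: 0 for no effect and ±100 for the full control effect; nearly all actives have a fitted effect of over 60% in size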
Giardia FBPA inh-2 = confirmation of Giardia fructose-bisphosphate aldolase inhibitors; shares compounds with Giardia FBPA inh-1; purified Giardia aldolase enzyme activity, qHTS; Potency, µM (doses to about 57.5 µM), for inactives: top-dose activity change, negative = inhibition, hits mostly inhibitors; 5% of 1,500 active; note: potency is the fitted concentration of half-maximal effect; % is set by controls: 0 for no effect and ±100 for the full control effect; nearly all actives have a fitted effect of over 45% in size
Rabbit aldolase = rabbit FBP aldolase inhibition by Giardia aldolase hits; shares compounds with Giardia FBPA inh-1; Rabbit muscle FBPA enzyme inhibition, selectivity counter-screen; Potency, µM (titrated, usually from 57.5 µM), inactives show top-dose activity, negative = inhibition, most hits filed as inhibitors; 4% of 1,500 active; note: potency is the fitted concentration of half-maximal effect; % is set by controls: 0 for no effect and ±100 for the full control effect; nearly all actives have a fitted effect of over 60% in size
GAPDH coupling = counter-screen for Giardia aldolase inhibitors: GAPDH coupling enzyme | shares compounds with Giardia FBPA inh-1 | GAPDH coupling enzyme counterscreen, biochemical, qHTS | Potency, µM (highest dose often 57.5 µM), without a hit: at the highest dose activity change, negative = inhibition, usual class: inhibitors | 6% of 1,500 active; note: potency is the fitted concentration of half-maximal effect; % is set by controls: 0 for no effect and ±100 for the full control effect; nearly all actives have a fitted effect of over 55% in size
* = called active by the depositor; [ ] = another dose, or the depositor's remark. Unless noted, calls come from the whole dose curve; as a rule, active = well fitted curve in the direction sought with a large enough effect; inconclusive = small, poorly fitted or top-dose-only effect, or another doubt; inactive = no such curve, though single readings can be large; an effect the other way counts as inactive or inconclusive.

How did O=C(O)c1ccc(/C=C/c2ccc3cccc(O)c3n2)cc1 do in these assays?
CHX counter: 41.1*; Sm TGR inh: -19.9%; Giardia FBPA inh-1: 17.7µM*; Shiga inhibitor: 81.9*; LmPK inhibitor: -20.7%; TbPYK inhibitor: -6.4%; Giardia growth: 26.9%; Mammalian tox: -8.5%; Giardia FBPA inh-2: 3.98µM*; Rabbit aldolase: inconclusive; GAPDH coupling: inconclusive

Results for COc1ccc(Br)cc1CNC(=O)c1ccc2nc(C(C)C)oc2c1 ?
Sm TGR inh: 6.0%; TbPYK inhibitor: 3.5%

How did CC1CN(C(=S)NC(=O)c2ccc([N+](=O)[O-])cc2)CC(C)O1 (stereo not drawn) do in these assays?
CHX counter: -2.2; Sm TGR inh: -1.2%; Giardia FBPA inh-1: 19.9µM*; Shiga inhibitor: -9.9; LmPK inhibitor: -20.0%; TbPYK inhibitor: -32.2%; Giardia growth: 5.01µM*; Mammalian tox: 10.1%; Giardia FBPA inh-2: 1.3%; Rabbit aldolase: 14.3%; GAPDH coupling: 2.6%

What do the screens show for `CCC1CN(C(=O)Nc2cc(C)cc(C)c2)c2ccccc2O1` (stereo not drawn)?
Sm TGR inh: -3.4%; TbPYK inhibitor: 1.4%

How did Fc1ccc(-c2noc3ncnc(NCc4ccc(Cl)cc4)c23)cc1 do in these assays?
Sm TGR inh: 11.3%; TbPYK inhibitor: 4.9%

How did O/N=C/c1ccc2cccc(O)c2n1 do in these assays?
CHX counter: 7.8*; Sm TGR inh: -12.5%; Giardia FBPA inh-1: 7.06µM*; Shiga inhibitor: 44.1*; LmPK inhibitor: 1.9%; TbPYK inhibitor: -0.8%; Giardia growth: 9.4%[10.4 µM]; Mammalian tox: -10.3%; Giardia FBPA inh-2: 2µM*; Rabbit aldolase: -28.7%; GAPDH coupling: -28.3%

How did CC(=O)NC(NC(=S)Nc1ccc(S(N)(=O)=O)cc1)C(Cl)(Cl)Cl (stereo not drawn) do in these assays?
CHX counter: -2.0; Sm TGR inh: -19.9%; Giardia FBPA inh-1: -5.9%; Shiga inhibitor: 16.0; LmPK inhibitor: 2.5%; TbPYK inhibitor: -2.5%

Results for O=C(Cc1c(F)cccc1Cl)NNC(=S)Nc1ccc(S(=O)(=O)Nc2ncccn2)cc1 ?
CHX counter: -2.7; Sm TGR inh: 5.8%; Giardia FBPA inh-1: 14.1µM*; Shiga inhibitor: -3.8; LmPK inhibitor: 0.0%; TbPYK inhibitor: -2.0%; Giardia growth: 3.2%[10.4 µM]; Mammalian tox: 3.8%; Giardia FBPA inh-2: 20.3%; Rabbit aldolase: 19.8%; GAPDH coupling: 27.3%

Results for CC1=NOC(=O)/C1=C\c1ccc(-c2ccc(Br)cc2C(=O)O)o1 ?
CHX counter: -2.6; Sm TGR inh: -2.8%; Giardia FBPA inh-1: 5µM*; Shiga inhibitor: -7.8; LmPK inhibitor: 9.8%; TbPYK inhibitor: -23.0%; Giardia growth: -16.6%[38.3 µM]; Mammalian tox: -0.5%; Giardia FBPA inh-2: -12.2%; Rabbit aldolase: -10.5%; GAPDH coupling: -7.0%

What do the screens show for `CC(C)(C)c1cc(C(=O)N/N=C/c2ccccn2)n[nH]1`?
CHX counter: 21.1*; Sm TGR inh: 0.9%; Giardia FBPA inh-1: 15.8µM*; Shiga inhibitor: 52.6*; LmPK inhibitor: -0.5%; TbPYK inhibitor: 8.1%; Giardia growth: inconclusive; Mammalian tox: 5.7%; Giardia FBPA inh-2: 8.2%; Rabbit aldolase: 5.2%; GAPDH coupling: -9.6%

Results for Cn1cc(-c2nc3cncnc3n(CCN)c2=O)c2ccccc21 ?
Giardia FBPA inh-1: -13.7%

How did CC(=O)N/N=C(\C)CC(=O)Nc1ccc2c(c1)OCCO2 do in these assays?
CHX counter: 2.8; Giardia FBPA inh-1: -3.3%; Shiga inhibitor: 28.1; LmPK inhibitor: 0.4%; TbPYK inhibitor: -9.4%

Results for O=C(NC(=S)N1CCCCC1)c1csc([N+](=O)[O-])c1 ?
CHX counter: -2.3; Sm TGR inh: -15.9%; Giardia FBPA inh-1: 12.6µM*; Shiga inhibitor: 7.5; LmPK inhibitor: -26.7%; TbPYK inhibitor: -17.8%; Giardia growth: 1µM*; Mammalian tox: -2.6%; Giardia FBPA inh-2: -2.5%; Rabbit aldolase: 5.2%; GAPDH coupling: 10.2%

What do the screens show for `Cn1c(O)c(C(=N)COc2ccccc2)c(=O)n(C)c1=O`?
CHX counter: -4.2; Sm TGR inh: -16.5%; Giardia FBPA inh-1: -0.1%; Shiga inhibitor: 23.2; LmPK inhibitor: -5.1%; TbPYK inhibitor: 6.6%

Results for Cn1ccnc1SC(C(=O)O)c1ccccc1 (stereo not drawn) ?
CHX counter: -1.9; Sm TGR inh: 2.5%; Giardia FBPA inh-1: 14.1µM*; Shiga inhibitor: -7.5; LmPK inhibitor: -4.1%; TbPYK inhibitor: 2.4%; Giardia growth: inconclusive; Mammalian tox: 19.6%; Giardia FBPA inh-2: 5.2%; Rabbit aldolase: 6.4%; GAPDH coupling: 2.7%

Results for CCOC(=O)CC1CCCCN1C(=O)c1ccc2nc(CCOC)oc2c1 (stereo not drawn) ?
CHX counter: 23.8; Sm TGR inh: 0.2%; Shiga inhibitor: 9.9; LmPK inhibitor: 2.6%; TbPYK inhibitor: 1.1%

What do the screens show for `Cc1ccccc1C(N)c1ccncc1` (stereo not drawn)?
CHX counter: -0.7; Sm TGR inh: inconclusive; Giardia FBPA inh-1: 14.1µM*; Shiga inhibitor: -2.8; LmPK inhibitor: 8.9%; TbPYK inhibitor: 1.5%; Giardia growth: -8.6%; Mammalian tox: 25.8%; Giardia FBPA inh-2: 5.1%; Rabbit aldolase: 13.2%; GAPDH coupling: -2.2%

What do the screens show for `CCc1c(C(=O)NNC(=S)NC2CCCCC2)csc1C`?
CHX counter: 9.6; Sm TGR inh: 8.4%; Giardia FBPA inh-1: 13.3%; Shiga inhibitor: 3.3; LmPK inhibitor: 3.3%; TbPYK inhibitor: 2.6%

Results for Cc1ccc(C)n1-c1nc(=S)[nH][nH]1 ?
CHX counter: -3.3; Sm TGR inh: -7.3%; Giardia FBPA inh-1: 17.7µM*; Shiga inhibitor: -11.3; LmPK inhibitor: 14.1%; TbPYK inhibitor: inconclusive; Giardia growth: -2.7%[10.4 µM]; Mammalian tox: -7.8%; Giardia FBPA inh-2: 1.6%; Rabbit aldolase: -21.8%; GAPDH coupling: -21.1%
